Bioassay records from PubChem BioAssay.
Shiga toxin inh = Shiga toxin inhibition; Vero cells, Shiga toxin protein synthesis inhibition reporter; inhibition, % at 38.7 µM; 290,000 tested, 9.2% active; AID 2315; in the data active means inhibition mostly above about 28%, no sharp cut-off; inactive means mostly below about 43%
CHX counter = counter-screen hit for Shiga toxin inhibitors, cycloheximide; max response, %; 300,000 tested, 12% active; AID 2314; cell reporter, cycloheximide protein synthesis inhibition counterscreen; in the data active means max response mostly above about 13%, no sharp cut-off; inactive means mostly below about 14%; further: read at 38.3 µM for the half of the compounds with a filed dose
LmPK inh = blocks Leishmania mexicana pyruvate kinase activity | 290,000 tested, 0.37% active | Potency, µM (titrated, usually from 57.5 µM), most hits filed as inhibitors | purified LmPK, Kinase-Glo ATP luminescence, 1 h
Target sequence (Q27686 whole entry, looked up): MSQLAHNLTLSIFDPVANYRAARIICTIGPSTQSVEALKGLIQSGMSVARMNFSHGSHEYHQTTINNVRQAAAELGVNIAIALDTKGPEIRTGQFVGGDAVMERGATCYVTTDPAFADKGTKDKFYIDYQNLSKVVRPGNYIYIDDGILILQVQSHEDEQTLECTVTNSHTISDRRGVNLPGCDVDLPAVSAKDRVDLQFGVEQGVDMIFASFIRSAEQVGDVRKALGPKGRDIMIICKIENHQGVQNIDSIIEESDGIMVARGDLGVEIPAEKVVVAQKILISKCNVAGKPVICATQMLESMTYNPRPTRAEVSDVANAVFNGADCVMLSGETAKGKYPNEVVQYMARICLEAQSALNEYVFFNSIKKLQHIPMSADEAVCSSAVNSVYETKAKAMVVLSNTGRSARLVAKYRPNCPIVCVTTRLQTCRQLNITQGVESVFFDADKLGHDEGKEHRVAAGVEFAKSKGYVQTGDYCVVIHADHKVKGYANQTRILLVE
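Kinase-Glo luminescence read after 1 h RT reaction of 0.1 nM LmPK with 0.5 mM PEP and 0.1 mM ADP. Activity scaled between uninhibited and enzyme-free controls.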
Sm TGR inh = S. mansoni TGR enzyme inhibition; purified TGR, DTNB reduction, TNB absorbance 405 nm; Potency, µM (series often up to 114 µM), most hits filed as inhibitors; 360,000 tested, 3% active; AID 485364; further: nearly all actives have a fitted effect of over 60% in size
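Kinetic colorimetric format: TGR-catalysed, NADPH-driven DTNB reduction monitored via TNB absorbance. Enzyme dispensed at 20 nM; compound exposure 15 min at room temperature before reaction start.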
TbPYK inhibitor = inhibitors of Trypanosoma brucei pyruvate kinase. TbPYK enzyme, Kinase-Glo Plus ATP luminescence, 45 min. Q57TT1. 410,000 tested, 0.12% active. Potency, µM (top dose mostly 76.8 µM), most hits filed as inhibitors; further: nearly all actives have a fitted effect of over 50% in size
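T. brucei PYK with substrate was exposed to pin-transferred compounds across a concentration series, then started with 130 uM ADP (final). After 45 min at room temperature, Kinase-Glo Plus luminescence was read, normalized and curve-fitted.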
FBPA Giardia inh = blocks Giardia fructose-bisphosphate aldolase activity | Potency, µM (titrated, usually from 59.6 µM), hits mostly inhibitors | 290,000 tested, 0.71% active | purified Giardia FBPA; further: nearly all actives have a fitted effect of over 55% in size
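40 nM FBPA preincubated 10 min at RT with compound (up to 57.5 uM final), then substrate plus GAPDH/TPI/NAD/arsenate coupling and diaphorase/resazurin added. Fluorescence read after 20 min at RT, 525/598 nm.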
A number is an active result; - = inactive; ? = inconclusive; . = no result shown; + = active, no number; [ ] = remark or other dose. The sample as a whole holds a higher share of hits than the screen did. Unless noted, the call rests on the fitted dose curve; in most records, active means well fitted curve in the direction sought with a large enough effect; inconclusive means small, poorly fitted or top-dose-only effect, or another doubt; inactive means no such curve, though single readings can be large; an effect the other way counts as inactive or inconclusive.

SMILES	Shiga toxin inh	CHX counter	LmPK inh	Sm TGR inh	TbPYK inhibitor	FBPA Giardia inh
O=C(NCCCNC(=O)c1ccc(Cl)cc1Cl)c1ccccn1	-	-	-	-	-	-
O=C(N/N=C/c1cc2c(cc1Cl)OCO2)c1ccccn1	.	.	.	.	-	.
COc1ccccc1-c1nnc(SCC(=O)N2CCCCC2)o1	-	22.9	-	-	-	.
COc1ccc(CCNC2=NCCS2)cc1	-	-	-	-	-	-
O=C(NCc1cccs1)c1ccc(N2CCCCC2)nc1	112	53	-	-	-	-
COc1c(C)cc(C(=O)C2CCCN(C(=O)c3cc4nc(C)cc(C)n4n3)C2)cc1C (stereo not drawn)	25	-	-	-	-	-
Cc1noc(C)c1-c1nccc(NC2CC2)n1	.	.	.	.	.	-
O=C(O)c1ccc(-c2nc(-c3ccc(Cl)cc3Cl)cs2)cc1	77.1	33.8	-	-	-	-
Cc1ccc(NC(=O)COC(=O)Cn2nc(C)c([N+](=O)[O-])c2C)c([N+](=O)[O-])c1	-	28.0	-	-	-	-
CC1CCCN(c2ccc(C(=O)NCc3ccccc3)cn2)C1 (stereo not drawn)	104	31	-	-	-	-
COc1ccc(CNC(=O)c2nc(Cn3nc(C)c(Br)c3C)no2)cc1OC	.	.	.	-	-	.
Cc1ccc(C)c(N2CCN(C(=O)CCS(=O)(=O)c3cc(Br)cc4c3N(C(=O)C3CC3)CC4)CC2)c1	.	.	.	-	-	.
COc1ccc(NC(=O)c2ccc(-c3cccc(Cl)c3C)o2)cc1	.	.	.	-	-	.
CC(C)c1ccc(OC(=O)NCCO)cc1	44.1	14.7	-	-	-	-
O=C(Nc1ccc2ncccc2c1)c1ccccc1Br	41.4	37.7	-	?	-	?
O=C(NCc1c(Cl)cccc1Cl)c1[nH]c(C(F)(F)F)nc1-c1ccccc1	.	.	.	.	-	.
CC(C)(C)C(=O)COc1ccccc1[N+](=O)[O-]	-	-	-	-	-	-
C=CCOC(=O)/C(=C\C=C\c1ccccc1)NC(=O)c1ccccc1	-	18	-	-	-	-
CCC(C)c1ccc(OCC(=O)Nc2ccc(Cl)cn2)cc1 (stereo not drawn)	-	35	-	-	.	-
CS(=O)c1ccccc1-c1nc(-c2ccc(Cl)cc2)no1 (stereo not drawn)	65.9	48.3	-	-	-	-
Cc1cc(C)c(S(=O)(=O)NCCc2cc3ccc(C)cc3[nH]c2=O)c(C)c1	.	.	.	-	-	.
O=C(NC1CCCC1)c1cc(-c2ccc(Cl)cc2)on1	59	27	-	-	-	-
CCOc1ccccc1NC(=O)c1nnn(-c2ccc3c(c2)OCCO3)c1N	64	26	-	-	-	-
CCCCS(=O)(=O)N1CCc2nc(-c3ccc(OC)cc3C)c3c(c2C1)CO[C@@H](c1ccccc1)C3	.	.	-[11.5 µM]	.	.	-[12.9 µM]
Clc1ccc(Nc2nnc(Cc3ccncc3)c3ccccc23)cc1	.	.	.	.	-	.
SMILES	Shiga toxin inh	CHX counter	LmPK inh	Sm TGR inh	TbPYK inhibitor	FBPA Giardia inh
O=C(Nc1ccc2nc3n(c(=O)c2c1)CCCCC3)c1c(F)ccc([N+](=O)[O-])c1F	89	92	-	?	-	.
COC(=O)C(C)Oc1ccc2cc(-c3ccccc3)c(=O)oc2c1 (stereo not drawn)	-	-	-	-	-	-
O=C(N/N=C/c1cccs1)c1cccnc1	-	-	-	-	-	-
Cc1ccc(N(CCC#N)C(=O)COC(=O)c2ccccn2)cc1	-	-	-	-	-	-
Cc1ccc2nc(/C(C#N)=C/c3ccccc3C(=O)O)[nH]c2c1	-	18	-	-	-	-
COCCN(CCOC)c1ncnc2c1cnn2-c1ccccc1	34.2	15.1	-	-	-	-
C(=N\N1CCN(c2ccccn2)CC1)/c1cccc2ccccc12	43	17	-	-	-	-
Cc1ccc(C(=O)Cc2cc3ccccc3oc2=O)c(C)c1	67	57	-	-	-	-
O=C(NCc1ccc(Cl)cc1)C1CCN(c2nn3cc(-c4ccc(F)cc4)nc3s2)CC1	.	.	.	-	-[15.4 µM]	.
